The supplement of paper PMC3545927
This is one part of the list. The hit rate among all sequences tested is not known here.

Molecular target: furin, P09958
Experiment: furin cleavage Z-score vs untreated control; higher = more cleavage, active = 3.5 or more, inactive = 1 or less, 8 variable residues between constant flanks
In short: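 The cleavage Z-score was derived for purified furin acting on 8-mer peptides held on magnetic beads and fused to a cDNA oligonucleotide. Digests lasted 7.5, 15 or 30 min at 1:10 enzyme:substrate in 50 mM HEPES pH 7.5 with CaCl2 and NaCl. Sequencing counts of released DNA, log-transformed against furin-free reactions, were lowess-adjusted and scaled by median absolute deviation.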

furin, P09958, sequence (P09958 whole entry): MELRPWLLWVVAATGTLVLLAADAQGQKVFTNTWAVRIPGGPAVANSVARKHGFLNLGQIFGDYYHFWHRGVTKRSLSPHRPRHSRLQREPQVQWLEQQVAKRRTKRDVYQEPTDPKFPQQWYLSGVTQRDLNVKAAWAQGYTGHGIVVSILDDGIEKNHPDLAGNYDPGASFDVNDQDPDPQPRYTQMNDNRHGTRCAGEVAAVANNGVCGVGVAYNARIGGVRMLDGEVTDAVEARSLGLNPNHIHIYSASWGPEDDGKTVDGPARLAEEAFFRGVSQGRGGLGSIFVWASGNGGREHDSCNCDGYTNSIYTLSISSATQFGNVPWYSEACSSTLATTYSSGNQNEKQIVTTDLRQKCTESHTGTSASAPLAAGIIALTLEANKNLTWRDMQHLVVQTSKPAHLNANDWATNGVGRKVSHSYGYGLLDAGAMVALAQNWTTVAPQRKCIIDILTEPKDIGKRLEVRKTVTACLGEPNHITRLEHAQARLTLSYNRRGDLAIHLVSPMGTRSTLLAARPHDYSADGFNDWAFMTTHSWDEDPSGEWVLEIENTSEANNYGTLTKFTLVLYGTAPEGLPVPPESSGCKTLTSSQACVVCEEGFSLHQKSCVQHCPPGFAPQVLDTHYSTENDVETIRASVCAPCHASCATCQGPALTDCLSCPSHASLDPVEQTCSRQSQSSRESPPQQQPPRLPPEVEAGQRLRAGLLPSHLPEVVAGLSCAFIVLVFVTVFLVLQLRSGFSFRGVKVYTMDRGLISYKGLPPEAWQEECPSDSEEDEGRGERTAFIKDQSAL

In the case of CADIWDWICEAGNASASA [HC1150], the “furin cleavage Z-score” value (7.5 min) is reported as -0.513 (inactive), the “furin cleavage Z-score” value (15 min) is reported as -0.19 (inactive) and the “furin cleavage Z-score” value (30 min) is reported as -1.62 (inactive).

With CAEVVTFTWVAGNASASA [HC146] the “furin cleavage Z-score” value (7.5 min) was -0.177 (inactive), the “furin cleavage Z-score” value (15 min) was -1.31 (inactive) and the “furin cleavage Z-score” value (30 min) was -0.383 (inactive).

In the case of CAYGFQYSPGAGNASASA [HC1466], the “furin cleavage Z-score” value (7.5 min) is reported as -1.04 (inactive), the “furin cleavage Z-score” value (15 min) is reported as 0.304 (inactive) and the “furin cleavage Z-score” value (30 min) is reported as -1.02 (inactive).

CAEVPCHRMSAGNASASA [HC2386] was tested, and the “furin cleavage Z-score” value (7.5 min) was 0.401 (inactive), the “furin cleavage Z-score” value (15 min) was 1.85 and the “furin cleavage Z-score” value (30 min) was -1.19 (inactive).

For CAGRTWAQPGAGNASASA [HC197], the “furin cleavage Z-score” value (7.5 min) was 0.399 (inactive), the “furin cleavage Z-score” value (15 min) was 0.197 (inactive) and the “furin cleavage Z-score” value (30 min) was -2.32 (inactive).

CATHPCSGSWAGNASASA [HC1855] was tested, and the “furin cleavage Z-score” value (7.5 min) was -0.725 (inactive), the “furin cleavage Z-score” value (15 min) was 0.134 (inactive) and the “furin cleavage Z-score” value (30 min) was -0.569 (inactive).

With CARLRRSLGEAGNASASA [FS-1830] the “furin cleavage Z-score” value (7.5 min) was 4.48 (active), the “furin cleavage Z-score” value (15 min) was 6.54 (active) and the “furin cleavage Z-score” value (30 min) was 5.36 (active).

For CARIGRAVRPAGNASASA [FS-1720], the “furin cleavage Z-score” value (7.5 min) was 6.17 (active), the “furin cleavage Z-score” value (15 min) was 6.97 (active) and the “furin cleavage Z-score” value (30 min) was 7.91 (active).

CARTPRAVRPAGNASASA [FS-2241] was tested, and the “furin cleavage Z-score” value (7.5 min) was 4.95 (active), the “furin cleavage Z-score” value (15 min) was 5.05 (active) and the “furin cleavage Z-score” value (30 min) was 7.16 (active).

In the case of CADSSRSVRPAGNASASA [FS-1518], the “furin cleavage Z-score” value (7.5 min) is reported as -1.18 (inactive), the “furin cleavage Z-score” value (15 min) is reported as -0.293 (inactive) and the “furin cleavage Z-score” value (30 min) is reported as 0.507 (inactive).

CAREKKSASWAGNASASA [FS-3244] was tested, and the “furin cleavage Z-score” value (7.5 min) was -1.37 (inactive), the “furin cleavage Z-score” value (15 min) was -1 (inactive) and the “furin cleavage Z-score” value (30 min) was 0.389 (inactive).

With CANDVVCCSMAGNASASA [HC2121] the “furin cleavage Z-score” value (7.5 min) was 0.854 (inactive), the “furin cleavage Z-score” value (15 min) was 0.345 (inactive) and the “furin cleavage Z-score” value (30 min) was 0.79 (inactive).

In the case of CADIMEECSQAGNASASA [HC1804], the “furin cleavage Z-score” value (7.5 min) is reported as -0.826 (inactive), the “furin cleavage Z-score” value (15 min) is reported as -1.93 (inactive) and the “furin cleavage Z-score” value (30 min) is reported as 0.332 (inactive).

With CAVEECSQHLAGNASASA [HC1670] the “furin cleavage Z-score” value (7.5 min) was 0.23 (inactive), the “furin cleavage Z-score” value (15 min) was 0.997 (inactive) and the “furin cleavage Z-score” value (30 min) was -0.342 (inactive).

In the case of CAELVVCCSMAGNASASA [HC2125], the “furin cleavage Z-score” value (7.5 min) is reported as -0.0192 (inactive), the “furin cleavage Z-score” value (15 min) is reported as -0.743 (inactive) and the “furin cleavage Z-score” value (30 min) is reported as -0.249 (inactive).

For CARMIRTNEAAGNASASA [FS-3000], the “furin cleavage Z-score” value (7.5 min) was 0.282 (inactive), the “furin cleavage Z-score” value (15 min) was 0.0077 (inactive) and the “furin cleavage Z-score” value (30 min) was 0.743 (inactive).

For CAVLEDGVNYAGNASASA [HC239], the “furin cleavage Z-score” value (7.5 min) was -0.545 (inactive), the “furin cleavage Z-score” value (15 min) was -2.21 (inactive) and the “furin cleavage Z-score” value (30 min) was 0.0229 (inactive).

CAVVKRPRRYAGNASASA [FS-314] was tested, and the “furin cleavage Z-score” value (7.5 min) was 9.96 (active), the “furin cleavage Z-score” value (15 min) was 10.8 (active) and the “furin cleavage Z-score” value (30 min) was 10 (active).

In the case of CAVVKCSMSYAGNASASA [HC2034], the “furin cleavage Z-score” value (7.5 min) is reported as 0.0381 (inactive), the “furin cleavage Z-score” value (15 min) is reported as 0.000409 (inactive) and the “furin cleavage Z-score” value (30 min) is reported as 0.298 (inactive).

CAVLHRRRRYAGNASASA [FS-891] was tested, and the “furin cleavage Z-score” value (7.5 min) was 9.61 (active), the “furin cleavage Z-score” value (15 min) was 10.5 (active) and the “furin cleavage Z-score” value (30 min) was 9.16 (active).

With CAVVCCSMRYAGNASASA [HC2073] the “furin cleavage Z-score” value (7.5 min) was 0.763 (inactive), the “furin cleavage Z-score” value (15 min) was 0.207 (inactive) and the “furin cleavage Z-score” value (30 min) was 0.313 (inactive).

In the case of CAKRWRRRRYAGNASASA [FS-1350], the “furin cleavage Z-score” value (7.5 min) is reported as 10.3 (active), the “furin cleavage Z-score” value (15 min) is reported as 12 (active) and the “furin cleavage Z-score” value (30 min) is reported as 9.1 (active).

In the case of CAHRSRDGRYAGNASASA [FS-797], the “furin cleavage Z-score” value (7.5 min) is reported as 0.199 (inactive), the “furin cleavage Z-score” value (15 min) is reported as 1.41 and the “furin cleavage Z-score” value (30 min) is reported as 0.834 (inactive).

With CARMIRRRRYAGNASASA [FS-1652] the “furin cleavage Z-score” value (7.5 min) was 10.9 (active), the “furin cleavage Z-score” value (15 min) was 13.2 (active) and the “furin cleavage Z-score” value (30 min) was 9.13 (active).

CAVLARMMRPAGNASASA [FS-966] was tested, and the “furin cleavage Z-score” value (7.5 min) was -0.155 (inactive), the “furin cleavage Z-score” value (15 min) was 0.612 (inactive) and the “furin cleavage Z-score” value (30 min) was -0.556 (inactive).

With CAYMSKAHGIAGNASASA [HC794] the “furin cleavage Z-score” value (7.5 min) was -0.614 (inactive), the “furin cleavage Z-score” value (15 min) was -0.299 (inactive) and the “furin cleavage Z-score” value (30 min) was 0.089 (inactive).

With CANYTIFKIRAGNASASA [HC472] the “furin cleavage Z-score” value (7.5 min) was -0.135 (inactive), the “furin cleavage Z-score” value (15 min) was 0.367 (inactive) and the “furin cleavage Z-score” value (30 min) was -0.43 (inactive).

In the case of CAELPCHRPSAGNASASA [HC2325], the “furin cleavage Z-score” value (7.5 min) is reported as 0.967 (inactive), the “furin cleavage Z-score” value (15 min) is reported as -0.4 (inactive) and the “furin cleavage Z-score” value (30 min) is reported as 0.0984 (inactive).

In the case of CAEVPCHWPSAGNASASA [HC2368], the “furin cleavage Z-score” value (7.5 min) is reported as -0.575 (inactive), the “furin cleavage Z-score” value (15 min) is reported as -0.478 (inactive) and the “furin cleavage Z-score” value (30 min) is reported as 0.531 (inactive).

In the case of CAVVCCQMSYAGNASASA [HC119], the “furin cleavage Z-score” value (7.5 min) is reported as -0.852 (inactive), the “furin cleavage Z-score” value (15 min) is reported as -0.183 (inactive) and the “furin cleavage Z-score” value (30 min) is reported as 0.623 (inactive).

For CADKNQVEGEAGNASASA [HC686], the “furin cleavage Z-score” value (7.5 min) was -0.934 (inactive), the “furin cleavage Z-score” value (15 min) was -0.739 (inactive) and the “furin cleavage Z-score” value (30 min) was -1.82 (inactive).

In the case of CAAKLMPQLPAGNASASA [HC1159], the “furin cleavage Z-score” value (7.5 min) is reported as 0.255 (inactive), the “furin cleavage Z-score” value (15 min) is reported as -0.546 (inactive) and the “furin cleavage Z-score” value (30 min) is reported as 0.241 (inactive).

For CALTLSPYYKAGNASASA [HC575], the “furin cleavage Z-score” value (7.5 min) was -0.934 (inactive), the “furin cleavage Z-score” value (15 min) was -0.768 (inactive) and the “furin cleavage Z-score” value (30 min) was -0.313 (inactive).

CALVRRRRRYAGNASASA [FS-462] was tested, and the “furin cleavage Z-score” value (7.5 min) was 11 (active), the “furin cleavage Z-score” value (15 min) was 12.3 (active) and the “furin cleavage Z-score” value (30 min) was 9.67 (active).

In the case of CALTLRMRRYAGNASASA [FS-1032], the “furin cleavage Z-score” value (7.5 min) is reported as 9.91 (active), the “furin cleavage Z-score” value (15 min) is reported as 10.2 (active) and the “furin cleavage Z-score” value (30 min) is reported as 11.2 (active).

With CAMNSRKGRYAGNASASA [FS-1237] the “furin cleavage Z-score” value (7.5 min) was 1.23, the “furin cleavage Z-score” value (15 min) was 0.312 (inactive) and the “furin cleavage Z-score” value (30 min) was 2.34.

With CAAHDGAGKRAGNASASA [HC1557] the “furin cleavage Z-score” value (7.5 min) was -0.0785 (inactive), the “furin cleavage Z-score” value (15 min) was 0.342 (inactive) and the “furin cleavage Z-score” value (30 min) was 0.362 (inactive).

For CAVEMEECSQAGNASASA [HC1790], the “furin cleavage Z-score” value (7.5 min) was 0.132 (inactive), the “furin cleavage Z-score” value (15 min) was -1.38 (inactive) and the “furin cleavage Z-score” value (30 min) was -1.19 (inactive).

With CATTPCSGNWAGNASASA [HC1921] the “furin cleavage Z-score” value (7.5 min) was 0.659 (inactive), the “furin cleavage Z-score” value (15 min) was 0.815 (inactive) and the “furin cleavage Z-score” value (30 min) was -0.795 (inactive).

With CAPVGSQLPCAGNASASA [HC1238] the “furin cleavage Z-score” value (7.5 min) was 0.473 (inactive), the “furin cleavage Z-score” value (15 min) was -1.27 (inactive) and the “furin cleavage Z-score” value (30 min) was 0.372 (inactive).

CAGVRATRKTAGNASASA [HC183] was tested, and the “furin cleavage Z-score” value (7.5 min) was 0.267 (inactive), the “furin cleavage Z-score” value (15 min) was 0.577 (inactive) and the “furin cleavage Z-score” value (30 min) was 0.344 (inactive).

CAIREVPCHRAGNASASA [HC2424] was tested, and the “furin cleavage Z-score” value (7.5 min) was -0.0693 (inactive), the “furin cleavage Z-score” value (15 min) was 1.33 and the “furin cleavage Z-score” value (30 min) was 2.41.

CAVIQMYTNVAGNASASA [HC709] was tested, and the “furin cleavage Z-score” value (7.5 min) was 0.334 (inactive), the “furin cleavage Z-score” value (15 min) was -0.0874 (inactive) and the “furin cleavage Z-score” value (30 min) was -1.04 (inactive).

In the case of CARAKRRWAPAGNASASA [FS-2638], the “furin cleavage Z-score” value (7.5 min) is reported as 0.9 (inactive), the “furin cleavage Z-score” value (15 min) is reported as 1.95 and the “furin cleavage Z-score” value (30 min) is reported as 0.773 (inactive).

For CARAKREEKKAGNASASA [FS-2634], the “furin cleavage Z-score” value (7.5 min) was 3.98 (active), the “furin cleavage Z-score” value (15 min) was 2.96 and the “furin cleavage Z-score” value (30 min) was 4.64 (active).

CARAKRPLMVAGNASASA [FS-2884] was tested, and the “furin cleavage Z-score” value (7.5 min) was 0.123 (inactive), the “furin cleavage Z-score” value (15 min) was 1.97 and the “furin cleavage Z-score” value (30 min) was -0.869 (inactive).

With CARAKRRAIRAGNASASA [FS-2637] the “furin cleavage Z-score” value (7.5 min) was 10.3 (active), the “furin cleavage Z-score” value (15 min) was 11.4 (active) and the “furin cleavage Z-score” value (30 min) was 9.08 (active).

For CARAYRSSMRAGNASASA [FS-2894], the “furin cleavage Z-score” value (7.5 min) was -1.12 (inactive), the “furin cleavage Z-score” value (15 min) was -1.44 (inactive) and the “furin cleavage Z-score” value (30 min) was -1.22 (inactive).

CARAKRTTKRAGNASASA [FS-3241] was tested, and the “furin cleavage Z-score” value (7.5 min) was 8.36 (active), the “furin cleavage Z-score” value (15 min) was 10.4 (active) and the “furin cleavage Z-score” value (30 min) was 9.38 (active).

CARAKRAFLPAGNASASA [FS-1991] was tested, and the “furin cleavage Z-score” value (7.5 min) was 3.35, the “furin cleavage Z-score” value (15 min) was 4.79 (active) and the “furin cleavage Z-score” value (30 min) was 6.29 (active).
